iPSC survival up – enhancers of single-cell hiPSC survival, primary screen, ATPlite luminescence; 100% = ROCK inhibitor wells, 0% = DMSO; survival enhancement, % at 20 µM; 0.044% of 360,000 active; in the data active means survival enhancement above about 18%;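 further: cells exposed to compounds for 16 hours before the ATP read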
HDAC3 inh – HDAC3 deacetylase inhibitors, primary screen, biochemical, fluorescence, cell-free homogeneous; 0.15% of 320,000 active; recombinant HDAC3, fluorogenic peptide/trypsin coupled; inhibition, % at 8.3 µM; in the data active means inhibition above about 26%, passing the limit was not always enough
Target sequence (O15379 whole entry, looked up): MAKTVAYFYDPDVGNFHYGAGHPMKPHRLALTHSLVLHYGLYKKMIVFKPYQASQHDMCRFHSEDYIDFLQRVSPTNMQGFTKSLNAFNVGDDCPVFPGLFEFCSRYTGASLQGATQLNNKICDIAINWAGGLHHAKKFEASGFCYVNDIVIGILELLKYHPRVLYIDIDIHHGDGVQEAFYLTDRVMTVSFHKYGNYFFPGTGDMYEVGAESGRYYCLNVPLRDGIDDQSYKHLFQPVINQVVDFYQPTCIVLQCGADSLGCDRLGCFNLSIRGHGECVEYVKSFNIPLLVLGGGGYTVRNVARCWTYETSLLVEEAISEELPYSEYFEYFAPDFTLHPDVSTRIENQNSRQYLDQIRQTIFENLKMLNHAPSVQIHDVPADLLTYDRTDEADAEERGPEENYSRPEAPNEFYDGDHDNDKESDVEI
DAGLB inh – DAGLB lipase inhibitors, primary screen, biochemical, fluorescence, HTS; AID 504411, 2011; HEK293T DAGLB membrane lysate, EnzChek fluorogenic substrate; Diacylglycerol lipase-beta (Homo sapiens), Q8NCG7; 0.059% of 340,000 active; inhibition, % at 5.17 µM; in the data active means inhibition above about 34%;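 further: 0% = enzyme with vehicle and 100% = wells lacking enzyme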
LANA-H2A inh – blockers of LANA interaction with H2A/H2B – biochemical, FP readout, HTS, primary screen. 0.6% of 320,000 active. AID 2629, 2010. inhibition, % (test concentration not listed). cell-free LANA-H2A/H2B peptide, fluorescence polarization; in the data active means inhibition mostly above about 10%, no sharp cut-off; inactive means mostly below about 6.7%
Numbers without * were called inactive; ! = not confirmed by another sample. Compounds with a hit are over-represented: about 0.79% of the library has one in this group of screens.

Results for COc1ccc(NC(=O)c2ccccc2NC(=O)CSc2ccc(Cl)cc2)cc1 ?
iPSC survival up: -3; HDAC3 inh: 8; DAGLB inh: -2; LANA-H2A inh: 2

How did Cc1cc(NC(=O)C2CCN(S(=O)(=O)Cc3ccccc3)CC2)ccc1-n1cnnn1 do in these assays?
iPSC survival up: -2; HDAC3 inh: -2; DAGLB inh: -3; LANA-H2A inh: 43*

What do the screens show for `CC(C)n1cnnc1SCC(=O)Nc1ccc(N2CCCCC2)cc1`?
iPSC survival up: 0; DAGLB inh: 1; LANA-H2A inh: 2

Results for NC(=O)NC(CC(=O)NCCc1ccccn1)c1ccccc1Cl (stereo unspecified) ?
iPSC survival up: 0; HDAC3 inh: 1; DAGLB inh: 4; LANA-H2A inh: 15*

How did O=C(CSc1ncnc2ccccc12)c1ccco1 do in these assays?
iPSC survival up: -1; HDAC3 inh: 40*; DAGLB inh: 2; LANA-H2A inh: 1

What do the screens show for `NNC(=O)COc1ccc2oc3c(c2c1)CCCC3`?
iPSC survival up: 0; HDAC3 inh: -4; DAGLB inh: -4; LANA-H2A inh: -6

What do the screens show for `O=C1CCC2(C(=O)O)Sc3ccccc3N12` (stereo unspecified)?
iPSC survival up: 21*; HDAC3 inh: -9; DAGLB inh: -1; LANA-H2A inh: -2

Results for COc1ccc(/C=C2\C(=O)NCC(=O)N2C)cc1 ?
iPSC survival up: 0; HDAC3 inh: -4; DAGLB inh: -3; LANA-H2A inh: 14*

Results for O=C(Nc1nc(-c2ccccc2)cs1)C1c2ccccc2Oc2ccccc21 ?
iPSC survival up: -1; HDAC3 inh: 2; DAGLB inh: 0; LANA-H2A inh: 46*

How did Nn1c(SCC(=O)Nc2ccc3c(c2)OCCO3)nncc1=O do in these assays?
iPSC survival up: 1; HDAC3 inh: -5; DAGLB inh: 1; LANA-H2A inh: 13*

Results for COc1cc(C(=O)Nc2nnc(Cc3ccccc3)s2)cc(OC)c1OC ?
iPSC survival up: 0; HDAC3 inh: 8; DAGLB inh: -1; LANA-H2A inh: -2

How did COC(=O)c1cc(S(=O)(=O)N2CCC(c3cc(OC)ccc3OC)C2)c[nH]1 (stereo unspecified) do in these assays?
iPSC survival up: 0; HDAC3 inh: -9; DAGLB inh: -2; LANA-H2A inh: 3

Results for Cc1n[nH]c(=O)c2c(NC(=O)CSc3nn(-c4ccc(F)cc4)c(=S)s3)oc(C)c12 ?
iPSC survival up: -1; HDAC3 inh: 45*; DAGLB inh: 0; LANA-H2A inh: -1

Results for Cc1nnc(SCC(=O)c2cc(C)n(-c3ccc4c(c3)OCO4)c2C)s1 ?
iPSC survival up: 2; HDAC3 inh: 8; DAGLB inh: 0; LANA-H2A inh: 27*

How did O=C1NC[C@H](CCCCN2C[C@@H](Cc3ccccc3)N(CC3CCCCC3)C(=O)C2=O)N(CCC2CCCCC2)C1=O do in these assays?
iPSC survival up: 0

Results for O=C(Nc1ccnn1C1CCN(C(=O)c2ccc(F)cc2)CC1)C1CCOC1 (stereo unspecified) ?
iPSC survival up: 2; HDAC3 inh: -1; DAGLB inh: -2; LANA-H2A inh: -1

What do the screens show for `CN(C)c1nc(N(C)C)nc(N(C)C)n1`?
iPSC survival up: 0; HDAC3 inh: -6; DAGLB inh: 3; LANA-H2A inh: 19*!

How did CCOc1cc(/C=C2\N=C(C)OC2=O)cc(Br)c1OCC(=O)OC do in these assays?
iPSC survival up: 0; HDAC3 inh: 18; DAGLB inh: 5; LANA-H2A inh: 0

Results for CC1CCC(NC(=O)CC(NC(N)=O)c2ccccc2Cl)CC1 (stereo unspecified) ?
iPSC survival up: -1; HDAC3 inh: -4; DAGLB inh: 1; LANA-H2A inh: -4

How did Cc1cccc(-c2ccc3c(c2)C2CC3CCN2Cc2ccc3c(c2)OCO3)c1 (stereo unspecified) do in these assays?
iPSC survival up: 1; DAGLB inh: -7

What do the screens show for `CCCOc1ccc(-c2c(=O)n(OCC(=O)OCC)c3ccccc3[n+]2[O-])cc1`?
iPSC survival up: 0; HDAC3 inh: 34*; DAGLB inh: -2; LANA-H2A inh: 3

Results for COc1ccc(C(=O)NC(CCSC)C(=O)N2CCCCCC2)cc1 (stereo unspecified) ?
iPSC survival up: 0; HDAC3 inh: 0; DAGLB inh: -1; LANA-H2A inh: 31*

How did COCCCn1c(SCC(=O)Nc2ccc(NC(=O)c3ccco3)c(OC)c2)nc2ccccc2c1=O do in these assays?
iPSC survival up: 0; HDAC3 inh: 3; DAGLB inh: 1; LANA-H2A inh: 28*

What do the screens show for `COc1cc(C(C#N)N2CCC(c3ccccc3)=N2)ccc1O` (stereo unspecified)?
iPSC survival up: 0; HDAC3 inh: 2; DAGLB inh: -1; LANA-H2A inh: -2

How did CC1=NN(c2ccccc2)C(=O)/C1=C\C=C1\N(C)c2ccccc2C1(C)C do in these assays?
iPSC survival up: -2; HDAC3 inh: 11; DAGLB inh: 21; LANA-H2A inh: -17

Results for Cc1cc(C)cc(NC(=S)N2CCN(c3ncccn3)CC2)c1 ?
iPSC survival up: -2; HDAC3 inh: 3; DAGLB inh: -1; LANA-H2A inh: 21*

What do the screens show for `CC1=C(C(=O)N2CCCCCC2)CC(CC(=O)NCc2ccco2)C(=O)N1Cc1ccccc1` (stereo unspecified)?
iPSC survival up: -1

How did O=C1CCC([N+](=O)[O-])C(c2ccccc2C(F)(F)F)N1 (stereo unspecified) do in these assays?
iPSC survival up: 0; HDAC3 inh: 0; DAGLB inh: -1; LANA-H2A inh: -1

Results for O=C(CN1C(=O)CSc2ncccc21)Nc1ccccc1F ?
iPSC survival up: 0; HDAC3 inh: 4; DAGLB inh: -2; LANA-H2A inh: 0

What do the screens show for `NC(=O)c1ccc(N=Cc2ccc([N+](=O)[O-])s2)cc1`?
iPSC survival up: -3; HDAC3 inh: 8; DAGLB inh: 1; LANA-H2A inh: 17*

How did C[C@H](CO)N1C[C@H](C)[C@@H](CN(C)S(=O)(=O)c2ccc3c(c2)OCCCO3)OCc2cn(nn2)CCCC1=O do in these assays?
iPSC survival up: 2; DAGLB inh: -2

What do the screens show for `COc1ccccc1NC(=O)C(C)Sc1nnc2ccccn12` (stereo unspecified)?
iPSC survival up: 0; HDAC3 inh: -1; DAGLB inh: -2; LANA-H2A inh: 1

Results for CCOCCCNC(=S)N(CCN(C)C)Cc1cc2cc3c(cc2[nH]c1=O)OCCO3 ?
iPSC survival up: 0; HDAC3 inh: 35*; DAGLB inh: 1; LANA-H2A inh: 10

Results for O=S(=O)(Nc1ccc(S(=O)(=O)Nc2nccs2)cc1)c1ccc(Br)cc1 ?
iPSC survival up: 0; HDAC3 inh: 43*; DAGLB inh: 8; LANA-H2A inh: -5

What do the screens show for `O=C(Cc1cccs1)Nc1ccc(C(=O)O)cc1`?
iPSC survival up: -1; HDAC3 inh: -4; DAGLB inh: 1; LANA-H2A inh: 1

What do the screens show for `COc1cc(NC(=O)C2CC(c3c(F)cccc3Cl)=NO2)cc(OC)c1OC` (stereo unspecified)?
iPSC survival up: 0; HDAC3 inh: -4; DAGLB inh: -7; LANA-H2A inh: 4

How did CCOC(=O)C1CCCN(c2c(NCCCN(CC)c3ccccc3)c(=O)c2=O)C1 (stereo unspecified) do in these assays?
iPSC survival up: 0; HDAC3 inh: -5; DAGLB inh: 3; LANA-H2A inh: 17*

Results for OC[C@@H]1CN(Cc2cccs2)C[C@H](n2cnc3c(N4CCCC4)ncnc32)O1 ?
iPSC survival up: -2

Compound activity from PubChem BioAssay.
